# From PubChem BioAssay (NCATS)
# “And” between values parts separate entries of the source, which are not always exact repeats. Identical values can stand only once. Inconclusive results are not listed. The source made the active and inactive calls. Unless noted, calls come from the whole dose curve; as a rule, active = well fitted curve in the direction sought with a large enough effect; inconclusive = small, poorly fitted or top-dose-only effect, or another doubt; inactive = no such curve, though single readings can be large; an effect the other way counts as inactive or inconclusive.
# Columns and labels:
# [1] = molecular target: Cytochrome P450 2D6 (Homo sapiens) (UniProt P10635); test: Cytochrome P450 family 2 subfamily D member 6 (CYP2D6) small molecule antagonists: luciferase biochemical (cell-free) qHTS assay (AID 1645840; active = well fitted curve in the direction sought with a large enough effect in the repeat runs; an effect the other way counts as inactive or inconclusive; note: potency is the fitted concentration of half-maximal effect; nearly all actives have a fitted effect of over 55% in size)
# Cytochrome P450 2D6 (Homo sapiens), sequence (P10635 whole entry, looked up): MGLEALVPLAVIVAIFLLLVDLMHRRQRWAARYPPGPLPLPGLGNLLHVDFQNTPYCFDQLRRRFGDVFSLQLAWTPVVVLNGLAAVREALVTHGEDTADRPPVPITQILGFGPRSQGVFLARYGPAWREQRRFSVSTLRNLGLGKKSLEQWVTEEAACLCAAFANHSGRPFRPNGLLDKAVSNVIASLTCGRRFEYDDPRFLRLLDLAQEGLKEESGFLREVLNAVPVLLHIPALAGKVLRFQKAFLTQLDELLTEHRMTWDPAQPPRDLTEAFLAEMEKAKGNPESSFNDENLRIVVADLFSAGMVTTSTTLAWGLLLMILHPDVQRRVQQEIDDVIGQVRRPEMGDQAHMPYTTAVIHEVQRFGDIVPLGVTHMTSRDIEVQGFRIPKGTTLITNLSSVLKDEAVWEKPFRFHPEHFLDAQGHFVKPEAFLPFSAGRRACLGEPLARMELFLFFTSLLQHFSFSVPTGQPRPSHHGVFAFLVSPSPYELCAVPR
# Procedure, shortened: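 P450-Glo CYP2D6 system: proluciferin substrate converted by enzyme to luciferin, read by luminescence proportional to activity. Enzyme-substrate mix with compound 10 min at room temperature, then NADPH regeneration 1 h before detection reagent.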
# [2] = molecular target: Cytochrome P450 2C9 (Homo sapiens) (UniProt P11712); test: Cytochrome P450 family 2 subfamily C member 9 (CYP2C9) small molecule antagonists: luciferase biochemical (cell-free) qHTS assay (AID 1645842; active = well fitted curve in the direction sought with a large enough effect in the repeat runs; an effect the other way counts as inactive or inconclusive; note: potency is the fitted concentration of half-maximal effect; nearly all actives have a fitted effect of over 55% in size)
# Cytochrome P450 2C9 (Homo sapiens), sequence (P11712 whole entry, looked up): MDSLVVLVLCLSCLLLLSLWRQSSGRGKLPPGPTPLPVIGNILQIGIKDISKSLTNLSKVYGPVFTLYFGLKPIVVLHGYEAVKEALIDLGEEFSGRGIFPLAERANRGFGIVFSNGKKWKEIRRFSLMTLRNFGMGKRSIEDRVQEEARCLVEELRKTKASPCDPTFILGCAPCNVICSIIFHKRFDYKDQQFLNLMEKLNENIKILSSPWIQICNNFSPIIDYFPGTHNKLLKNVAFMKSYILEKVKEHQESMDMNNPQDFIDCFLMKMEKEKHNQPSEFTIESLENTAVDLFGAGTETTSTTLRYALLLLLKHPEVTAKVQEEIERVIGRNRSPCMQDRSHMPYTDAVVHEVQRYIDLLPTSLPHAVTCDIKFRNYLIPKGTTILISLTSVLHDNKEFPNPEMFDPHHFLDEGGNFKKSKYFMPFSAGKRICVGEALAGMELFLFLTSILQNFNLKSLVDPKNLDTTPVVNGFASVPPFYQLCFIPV
# Procedure, shortened: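 P450-Glo CYP2C9 system: proluciferin substrate with enzyme in mix containing 0.4% BSA, 10 min at room temperature, then NADPH regeneration solution added and incubated 1 h at 37C. Detection reagent stopped reaction; luminescence read after 20 min as RLU.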
# HaCat = test: Cytotoxic Profiling of Annotated Libraries Using Quantitative High-Throughput Screening (AID 1296008); settings: Five cell lines viability, CellTiter-Glo ATP luminescence, 48-72 h; max response: stronger effect = lower value; note: nearly all actives have a fitted effect of over 60% in size; note: potency is the fitted concentration of half-maximal effect; for max response: % is set by controls: 0 for no effect and ±100 for the full control effect
# Procedure, shortened: (§1)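 Cells exposed to compounds for 48 or 72 hr at 37 degrees Celsius. Viability read as ATP-coupled luminescence with CellTiter-Glo after 10 min at room temperature.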
# PA-1 = test: Primary qHTS to identify gynecologic anti-cancer compounds using libraries of approved drugs and bioactive compounds (AID 1345084); settings: Gynecologic cancer cell panel viability, ATPlite luminescence, 48 h; series mostly up to 57.5 µM; note: nearly all actives have a fitted effect of over 55% in size; note: potency is the fitted concentration of half-maximal effect
# Procedure, shortened: (§2)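 Cell viability after 48 h drug treatment, ATPlite luminescence readout; five doses.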
# CAOV3 = test: as above; settings: Gynecologic cancer cell panel viability, ATPlite luminescence, 48 h; series mostly up to 57.5 µM
# Procedure, shortened: as §2
# [3] = P-glycoprotein substrates identified in KB-8-5-11 adenocarcinoma cell line, qHTS therapeutic library screen (AID 1346987); note: nearly all actives have a fitted effect of over 65% in size; note: potency is the fitted concentration of half-maximal effect
# Procedure, shortened: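 In this qHTS, P-gp-rich KB-8-5-11 cells received library compounds across a concentration range. Viability was quantified by luminescence after 72 h at 37 degree C.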
# [4] = test system: Zika virus NS2B-NS3 protease (unlinked complex); test: Primary screen GU Rhodamine qHTS for Zika virus inhibitors: Unlinked NS2B-NS3 protease assay (AID 1347159); note: % is set by controls: 0 for no effect and ±100 for the full control effect; nearly all actives have a fitted effect of over 60% in size
# Procedure, shortened: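 Percent inhibition came from the 15-min rise in Rhodamine110 fluorescence (1.5 microM substrate, ~15% conversion), normalized to no-inhibitor and no-enzyme wells and Hill-fitted. Unlinked protease, 25 nM, pH 8.0 Tris buffer; compounds up to 114 microM, 15-min preincubation.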
# SKOV3 = test: Primary qHTS to identify gynecologic anti-cancer compounds using libraries of approved drugs and bioactive compounds (AID 1345084); settings: Gynecologic cancer cell panel viability, ATPlite luminescence, 48 h; series mostly up to 57.5 µM; note: nearly all actives have a fitted effect of over 55% in size; note: potency is the fitted concentration of half-maximal effect
# Procedure, shortened: as §2
# [5] = qHTS to identify inhibitors of the type 1 interferon - major histocompatibility complex class I in skeletal muscle: primary screen against the NCATS Mechanism Interrogation Plate v5.0 (MIPE) Libary (AID 1347411); note: nearly all actives have a fitted effect of over 65% in size; note: potency is the fitted concentration of half-maximal effect;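 for activity change, negative = inhibition: plate controls were vehicle for no effect and reference inhibitor for full effect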
# Procedure, shortened: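 HLA-B HiBit myoblasts, dexamethasone-free medium + 4 ng/ml IFN-b, 24 h compound, 11-pt 1:3 from 46 uM final. Readout: Nano-Glo HiBiT lytic luminescence after 10 min lysis, RT.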
# NIH3T3 = test: Cytotoxic Profiling of Annotated Libraries Using Quantitative High-Throughput Screening (AID 1296008); settings: Five cell lines viability, CellTiter-Glo ATP luminescence, 48-72 h; max response: stronger effect = lower value; note: nearly all actives have a fitted effect of over 60% in size; note: potency is the fitted concentration of half-maximal effect; for max response: % is set by controls: 0 for no effect and ±100 for the full control effect
# Procedure, shortened: as §1
# [6] = qHTS assay to identify inhibitors of the type 1 interferon - major histocompatibility complex class I in skeletal muscle: Counter screen cell viability and HiBit confirmation (AID 1347412); settings: iHSKM muscle cells + IFN-b, HiBiT or CellTiter-Glo, 24 h, at 45.9 µM (top of the series); note: % is set by controls: 0 for no effect and ±100 for the full control effect; nearly all actives have a fitted effect of over 60% in size
# Procedure, shortened: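 After 24 h with human IFN-beta (4 ng/ml) and compound titrations (top 46 uM final, 1:3, 12 points), HLA-B HiBit myoblasts were lysed for either Nano-Glo HiBiT luminescence or CellTiter Glo viability on paired plates.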
# [7] = molecular target: Catechol O-methyltransferase (Homo sapiens) (UniProt P21964); test: Confirmatory Screen for Target Class Profiling of Small Molecule Inhibitors of Methyltransferases (AID 1745852; calls by dose curve; note: potency is the fitted concentration of half-maximal effect; for activity change, negative = inhibition: % is set by controls: 0 for no effect and ±100 for the full control effect); settings: MTase-Glo luminescence, SAH detection, recombinant enzyme; measured here: COMT max response; stronger effect = lower value
# Catechol O-methyltransferase (Homo sapiens), sequence (P21964 whole entry, looked up): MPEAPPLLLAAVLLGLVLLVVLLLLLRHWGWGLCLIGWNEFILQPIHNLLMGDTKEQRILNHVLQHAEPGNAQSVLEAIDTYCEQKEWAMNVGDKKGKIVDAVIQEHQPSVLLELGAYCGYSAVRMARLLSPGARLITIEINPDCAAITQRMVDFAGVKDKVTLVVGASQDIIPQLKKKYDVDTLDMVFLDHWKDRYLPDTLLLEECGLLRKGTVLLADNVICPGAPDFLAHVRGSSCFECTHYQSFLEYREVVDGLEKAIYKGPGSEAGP
# [8] = molecular target: Guanidinoacetate N-methyltransferase (Homo sapiens) (UniProt Q14353); test: as above; settings: activity change, negative = inhibition: at 57.3 µM (top of the series) unless noted
# [9] = molecular target: Nicotinamide N-methyltransferase (Homo sapiens) (UniProt P40261); test: as above; settings: MTase-Glo luminescence, SAH detection, recombinant enzyme; measured here: NNMT max response; stronger effect = lower value
# Nicotinamide N-methyltransferase (Homo sapiens), sequence (P40261 whole entry, looked up): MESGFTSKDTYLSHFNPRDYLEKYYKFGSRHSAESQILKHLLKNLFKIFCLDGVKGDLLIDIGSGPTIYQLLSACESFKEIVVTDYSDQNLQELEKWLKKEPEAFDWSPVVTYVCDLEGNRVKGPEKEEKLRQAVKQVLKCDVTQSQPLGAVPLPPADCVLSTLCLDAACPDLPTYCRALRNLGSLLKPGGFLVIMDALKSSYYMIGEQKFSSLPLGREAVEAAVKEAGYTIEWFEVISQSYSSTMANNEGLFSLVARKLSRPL
# [10] = molecular target: Phenylethanolamine N-methyltransferase (Homo sapiens) (UniProt P11086); test: as above; settings: MTase-Glo luminescence, SAH detection, recombinant enzyme; measured here: PNMT max response; stronger effect = lower value
# Phenylethanolamine N-methyltransferase (Homo sapiens), sequence (P11086 whole entry, looked up): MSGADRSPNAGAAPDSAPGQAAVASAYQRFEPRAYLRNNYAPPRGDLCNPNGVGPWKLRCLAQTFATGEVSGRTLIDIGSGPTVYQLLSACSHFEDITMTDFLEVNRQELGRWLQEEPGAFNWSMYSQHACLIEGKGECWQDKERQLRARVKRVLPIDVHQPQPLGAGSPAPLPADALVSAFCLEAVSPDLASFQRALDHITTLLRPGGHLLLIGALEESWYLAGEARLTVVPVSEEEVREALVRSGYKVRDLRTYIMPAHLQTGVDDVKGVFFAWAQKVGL
# [11] = Drug repurposing screens with cells derived from glioblastoma tumor samples (AID 1345199); settings: GBM patient neurospheres viability, ATP luminescence, 48 h; note: nearly all actives have a fitted effect of over 40% in size; note: potency is the fitted concentration of half-maximal effect; for activity, negative = cell killing: % is set by controls: 0 for no effect and ±100 for the full control effect
# Procedure, shortened: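 Primary testing used CD133+ neurospheres from four GBM patients, seven concentrations, 48 h exposure and ATP-based viability; confirmation added three slower-growing patient lines.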
# [12] = Tertiary RLuc qRT-PCR qHTS assay for Zika virus inhibitors (AID 1347169)
# Procedure, shortened: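 Orthogonal cell-based readout: luminescence measured 1-1.5 hrs after adding live-cell Renilla substrate to Vero cells that had been infected with ZIKV-RLuc (MOI 1-2) post-compound, incubated 48-72 hrs at 37 degrees C.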
# [13] = at 46.1 µM (top of the series), tumour line C
structure (smiles),measurement,setting,value
CC(C)(C)c1ccc(CNC(=S)NCc2ccc(NS(C)(=O)=O)c(F)c2)cc1,Potency,[1],3.38 µM (active)
same,Potency,[2],0.151 µM (active)
same,max response,HaCat,-44.1% (inactive)
same,Potency,PA-1,inactive
N#Cc1c[nH]c2c(C(=O)N3CCN(CCc4ccc(F)cc4)CC3)cccc12,Potency,[1],15.1 µM (active)
same,Potency,[2],13.5 µM (active)
same,max response,HaCat,-7.89% (inactive)
same,Potency,CAOV3,inactive
same,Potency,PA-1,inactive
O=S(=O)(c1cccc2ccccc12)n1ccc2ccc(N3CCN4CCCC4C3)cc21 (centres undefined),Potency,[3],20.6 µM (active)
same,Potency,[4],inactive
same,Potency,[1],2.68 µM (active)
same,Potency,[2],12 µM (active)
same,max response,HaCat,4.67% (inactive)
same,Potency,SKOV3,inactive
CNCc1ccc(C)c(NC(=O)c2ccc(Nc3nc(-c4ccccc4)c4ccccc4n3)cc2)c1,Potency,[4],inactive
same,Potency,[5],33 µM (active)
same,Potency,[1],12 µM (active)
same,Potency,NIH3T3,18.4 µM (active)
same,"activity change, negative = inhibition",[6]; HiBiT,-20% (inactive)
O=C(Nc1ccc(F)cc1)N1CCc2ccccc2C1c1ccc(C(F)(F)F)cc1 (centres undefined),Potency,[4],inactive
same,Potency,[1],9.52 µM (active)
same,Potency,[2],5.35 µM (active)
same,Potency,HaCat,14.6 µM (active)
same,Potency,CAOV3,inactive
same,Potency,PA-1,inactive
O=[N+]([O-])c1ccc(-[n+]2nc(-c3ccccc3)nn2-c2ccc(I)cc2)cc1,Potency,[1],5.35 µM (active)
same,Potency,[2],19 µM (active)
same,activity,[7],-47.4%
same,Potency,[8],21.5 µM (active)
same,activity,[9],-39.3%
same,activity,[10],-49.2%
same,max response,HaCat,-29.5% (inactive)
same,Potency,PA-1,inactive
same,Potency,SKOV3,inactive
Cc1nc2ccc(C(=O)N3CCC4(CC3)CC(=O)c3c(cnn3C(C)C)C4)cc2[nH]1,Potency,[5],inactive
same,max response,HaCat,-28.8% (inactive)
COc1cc2ncnc(Nc3ccc(Oc4ccccc4)cc3)c2cc1OC,Potency,[4],inactive
same,Potency,[1],19 µM (active)
same,Potency,[2],16.9 µM (active)
same,Potency,HaCat,7.31 µM (active)
same,Potency,SKOV3,28.2 µM (active)
COc1cc(N2CCOCC2)ccc1Nc1ncc(F)c(Nc2ccccc2NS(C)(=O)=O)n1,Potency,[4],inactive
same,activity,[7],-0.204%
same,"activity change, negative = inhibition",[8],2.81%
same,activity,[9],3.16%
same,activity,[10],-0.832%
same,Potency,HaCat,7.31 µM (active)
O=c1c(-n2ccnn2)c[nH]n1-c1cc(N2CCOCC2)ncn1,Potency,HaCat,1.86 µM (active)
same,"activity change, negative = inhibition",[6]; HiBiT,-24.7% (inactive)
same,"activity change, negative = inhibition",[6]; Viability,-14.1% (inactive)
COCCOCCOc1ccc(C2=N[C@@](C)(C(=O)O)CS2)c(O)c1,Potency,[4],inactive
same,max response,HaCat,-22.3% (inactive)
C=C1[C@@H](C)[C@H]2[C@H](Cc3c[nH]c4ccccc34)NC(=O)[C@]23C(=O)/C=C/C(=O)[C@H](O)/C(C)=C\[C@@H](C)C/C=C/[C@H]3[C@@H]1O,Potency,[3],inactive
same,Potency,NIH3T3,3.55 µM (active)
same,Potency,CAOV3,inactive
same,Potency,PA-1,inactive
Cc1ccc(CCCO)c(NCc2ccc3nc(NCCCN4CCOCC4)n(Cc4nc(C)ccc4O)c3c2)c1,Potency,[4],inactive
same,max response,HaCat,-12.2% (inactive)
CCN(CCCOc1ccc2c(Nc3cc(CC(=O)Nc4cccc(F)c4)[nH]n3)ncnc2c1)CCOP(=O)(O)O,Potency,[5],inactive
same,Potency,HaCat,2.06 µM (active)
same,Potency,SKOV3,15.8 µM (active)
COc1ccc(C2(CNC(=O)[C@](C)(Cc3c[nH]c4ccccc34)NC(=O)Nc3ccc([N+](=O)[O-])cc3)CCCCC2)nc1,Potency,[1],3.01 µM (active)
same,Potency,[2],2.68 µM (active)
same,Potency,CAOV3,inactive
same,Potency,PA-1,inactive
CCCCc1nc(Cl)c(CO)n1Cc1ccc(-c2ccccc2-c2nnn[nH]2)cc1,Potency,CAOV3,inactive
same,Potency,PA-1,inactive
same,Potency,SKOV3,inactive
COc1ccc(NS(=O)(=O)c2sc3ccc(Cl)cc3c2C)cc1N1CCNCC1,Potency,[4],inactive
same,Potency,[1],23.9 µM (active)
same,Potency,CAOV3,inactive
same,Potency,PA-1,inactive
same,Potency,SKOV3,inactive
Cc1cc(N=Nc2ccc(S(=O)(=O)Nc3ccccn3)cc2)c(N)cc1O,Potency,[4],inactive
same,Potency,NIH3T3,8.2 µM (active)
same,Potency,PA-1,8.91 µM (active)
CCNC(=O)[C@@H]1CCCN1C(=O)[C@H](CCCN=C(N)N)NC(=O)[C@H](CC(C)C)NC(=O)[C@@H](CC(C)C)NC(=O)[C@H](Cc1ccc(O)cc1)NC(=O)[C@H](CO)NC(=O)[C@H](Cc1c[nH]c2ccccc12)NC(=O)[C@H](Cc1cnc[nH]1)NC(=O)[C@@H]1CCC(=O)N1,Potency,[4],inactive
same,Potency,CAOV3,inactive
same,Potency,PA-1,inactive
same,Potency,SKOV3,inactive
same,"activity, negative = cell killing","[11]; at 45.9 µM (top of the series), tumour line B",-5.52% (inactive)
same,"activity, negative = cell killing","[11]; at 45.9 µM (top of the series), tumour line D",4.71% (inactive)
same,"activity, negative = cell killing","[11]; at 46 µM (top of the series), tumour line A",-26.4% (inactive)
same,"activity, negative = cell killing",[11]; [13],1.53% (inactive)
CNCCN(C)Cc1cn[nH]c1-c1ccc(OC2CC(OCCC3CCOCC3)C2)cc1 (centres undefined),Potency,[5],inactive
same,activity,[7],0.741%
same,"activity change, negative = inhibition",[8],7.78%
same,activity,[9],-3.1%
same,activity,[10],-1.61%
same,max response,NIH3T3,-20% (inactive)
CC[C@H](C)[C@H]1O[C@]2(CC[C@@H]1C)C[C@@H]1C[C@@H](C/C=C(\C)[C@@H](O[C@H]3C[C@H](OC)[C@@H](O[C@H]4C[C@H](OC)[C@@H](O)[C@H](C)O4)[C@H](C)O3)[C@@H](C)/C=C/C=C3\CO[C@@H]4[C@H](O)C(C)=C[C@@H](C(=O)O1)[C@]34O)O2,Potency,[12],41.5 nM (active) and 2.62 µM (active)
same,Potency,CAOV3,inactive
same,Potency,PA-1,inactive
same,Potency,SKOV3,inactive
same,"activity, negative = cell killing",[11]; [13],-34.4% (inactive)
same,Potency,[11]; tumour line A,1.12 µM (active)
same,Potency,[11]; tumour line B,3.98 µM (active)
same,Potency,[11]; tumour line D,2.82 µM (active)
CO[C@@H]1[C@@H](O[C@H]2O[C@@H](C)[C@H](O[C@@H]3C[C@](C)(O)[C@H](O)[C@@H](C)O3)[C@@H](N(C)C)[C@@H]2O)[C@@H](CC=O)C[C@@H](C)[C@@H](O[C@H]2CC[C@H](N(C)C)[C@H](C)O2)/C=C/C=C/C[C@@H](C)OC(=O)C[C@H]1O,Potency,[4],inactive
same,Potency,CAOV3,inactive
same,Potency,PA-1,inactive
same,Potency,SKOV3,inactive
Cc1cc(CS(=O)(=O)c2ccccc2)cc(OCc2ccc(CN3CCC[C@@H]3CO)cc2)c1,Potency,[5],inactive
same,Potency,NIH3T3,20.6 µM (active)
O=C(CC1NCCC[C@H]1O)Cn1cnc2cc(Br)c(Cl)cc2c1=O (some centres undefined),Potency,CAOV3,inactive
same,Potency,SKOV3,inactive
CC1OC2O[C@H]3[C@@H](OCC(O)[C@H]3O)OC(=O)C34CCC(C)(C)CC3C3=CCC5C6(C)CC(O)C(OC7OC(CO)C(O)C(O)C7O[C@@H]7OC[C@H](OC(=O)CC(C)(O)CC(=O)OC1C(OC1OCC(O)C(O)C1O)C2O)[C@@H](O)[C@H]7O)C(C)(CO)C6CCC5(C)C3(C)CC4 (some centres undefined),max response,NIH3T3,-22% (inactive)
same,Potency,CAOV3,inactive
